Bioassay records: PubChem, National Center for Advancing Translational Sciences (NCATS)
HTT prom inh = inhibitors of huntingtin promoter activity. AID 1508623. 48,000 compounds, 0.93% hits. Potency, µM (top dose mostly 57.5 µM), for inactives: at the top dose activity change, negative = inhibition, actives largely listed as inhibitors. HEK293 HTT promoter firefly luciferase reporter, 24 h; further: potency means the concentration at half of the fitted maximal effect; nearly all actives have a fitted effect of over 50% in size
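Luminescence was read after Dual-Glo reagent and a 10 min room-temperature incubation. Values were normalized to vehicle (0% activity) and zero RLU (-100% activity). Reporter HEK293 cells had been exposed to compounds (up to 57.5 uM final) for 24 h.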
HTT-AS act = HTT-AS promoter activation; HEK293 HTT-AS promoter firefly luciferase reporter, 24 h; response scale: percent change from vehicle, -100% = no light; Potency, µM (titrated, usually from 57.5 µM), for the others: top-dose activity change, positive = activation, actives largely listed as activators; 48,000 compounds, 0.24% hits; further: potency means the concentration at half of the fitted maximal effect; nearly all actives have a fitted effect of over 55% in size
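HEK293 Fluc reporter, 2,500 cells/well, 24 h pre-culture; cpds up to 57.5 uM final, 24 h 37 degrees C; Dual-Glo, 10 min RT; normalized vehicle = 0%, zero RLU = -100%.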
DRV1 agonist = agonists of human resolvin D1 receptor DRV1 (GPR32); O75388; CHO-K1 GPR32 beta-arrestin PathHunter luminescence, 90 min; zero percent set by DMSO-only wells; activation, % at 76.9 µM; 48,000 compounds, 2.5% hits; AID 1346428;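 active means activation of at least 60% and not above a set upper limit, about 1 call in 100 departs from these limits; inconclusive means activation of 40% to 60%, or above that upper limit; inactive means activation under 40%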; further: 0% is about no effect
Target sequence (O75388 whole entry, looked up): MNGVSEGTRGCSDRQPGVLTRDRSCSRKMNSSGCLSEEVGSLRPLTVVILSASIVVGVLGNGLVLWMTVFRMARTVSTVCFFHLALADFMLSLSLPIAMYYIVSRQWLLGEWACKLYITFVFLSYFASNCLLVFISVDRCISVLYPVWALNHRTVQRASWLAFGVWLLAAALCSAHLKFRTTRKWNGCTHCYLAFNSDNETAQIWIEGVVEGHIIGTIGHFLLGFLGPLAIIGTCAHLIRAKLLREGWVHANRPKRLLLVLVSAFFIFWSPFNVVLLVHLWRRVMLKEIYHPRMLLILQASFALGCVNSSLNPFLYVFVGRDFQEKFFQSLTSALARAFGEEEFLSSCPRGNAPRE
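GPR32 activation in stably transfected CHO-K1 cells, detected as beta-arrestin recruitment by enzyme-fragment complementation. Compound exposure: 90 min, 37 °C.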
An asterisk follows results filed as active; u = inconclusive; x = not tested or not shown; [ ] = another dose, or the depositor's remark. Shown are actives, neighbours in structure and some others; about 3.7% of the full set was active somewhere. Unless noted, the call rests on the fitted dose curve; in most records, active means well fitted curve in the direction sought with a large enough effect; inconclusive means small, poorly fitted or top-dose-only effect, or another doubt; inactive means no such curve, though single readings can be large; an effect the other way counts as inactive or inconclusive.

SMILES	HTT prom inh	HTT-AS act	DRV1 agonist
Cc1cc(OCC(=O)NCCc2nc3ccccc3[nH]2)cc(C)c1Cl	-9%	-11%	-16
CC(=O)N1c2ccccc2CC1C(=O)N1CCN(c2cccc(C)c2C)CC1 (stereo unspecified)	-21%	-16%	116*
CC(=O)OCC(=O)[C@@]12N=C(C)O[C@H]1C[C@H]1[C@@H]3CCC4=CC(=O)C=C[C@]4(C)[C@@H]3[C@@H](O)C[C@@]12C	u	-93%	x
Fc1ccc(CNc2ncnc3ccc(F)cc23)cc1	-34%	-92%	x
O=C(O)CCc1nc2ccccc2[nH]1	4%	-10%	0
COc1cc(Cl)c(C)cc1Nc1c2c(nc3ccccc13)CCC2	u	-43%	-9
CCOc1ccccc1NC(=O)c1c(NCc2sccc2C)sc2c1CCCCC2	-12%	-17%	-14
Cc1ccc(C(C)(C)C)c(OCC(=O)NCCc2nc3ccccc3[nH]2)c1	4%	-13%	61*
CCOc1ccc(S(=O)(=O)c2cn(Cc3ccc(C)cc3)c3ccc(OC)cc3c2=O)cc1	-32%	-9%	-8
CNC(=O)COc1ccc(NC(=O)CCn2nc(-c3ccc(C)cc3)c3ccccc3c2=O)cc1	u	-30%	-6
Cc1ccc(NC(=O)Cn2cc(S(=O)(=O)NC(C)C)c(S(=O)(=O)NC(C)C)c2)cc1Cl	u	-7%	69*
O=C(Nc1ccc(S(=O)(=O)Nc2ccccc2)cc1)N1CCCC1	-18%	-16%	19
Cc1cc(-n2c(C)nc3ccccc3c2=O)ccc1NC(=O)c1cccc([N+](=O)[O-])c1C	-3%	-9%	14
CCOc1c(CC2C(=O)Nc3ccc(Br)cc32)cccc1OC (stereo unspecified)	u	-42%	u
C=C1[C@H](n2cnc3c(=O)[nH]c(N)nc32)C[C@H](O)[C@H]1CO	-2%	-8%	x
CCOc1ccccc1OCCNC(C)Cc1ccc(OC)c(S(N)(=O)=O)c1 (stereo unspecified)	1%	-6%	x
Cc1ccc(CNc2oc(-c3ccc(COc4ccc(Cl)cc4)o3)nc2C#N)cc1	u	-51%	-17
COc1ccc(-c2noc(-c3ccc(N4CCN(C)CC4)c([N+](=O)[O-])c3)n2)cc1	2%	24%	6
CCOc1ccc(-c2csc3ncnc(Nc4cccc(O)c4)c23)cc1	u	-29%	u
Cc1c2cnn(CC(=O)N3CCN(c4ccccc4)CC3)c(=O)c2c(C)n1Cc1ccc(F)cc1	-28%	-17%	-3
CCc1ccccc1NC(=O)c1ncoc1-c1ccco1	-24%	-5%	-4
CCN(CC)c1ccc(NC(=O)CCS(=O)(=O)c2cc3c(cc2Cl)NC(=O)CO3)c(C)c1	3%	-4%	5
Cc1ccc([C@@H]2O[C@H](CO)[C@@H](O)[C@H](O)[C@@H]2O)cc1Cc1ccc(-c2ccc(F)cc2)s1	-15%	-24%	x
CC(C)NC(=O)Cn1nc(N2CCN(c3ccccc3)CC2)ccc1=O	-1%	-9%	-17
Cc1ccccc1NC(=O)c1cc2sccc2n1Cc1ccc(F)cc1	-19%	-22%	-8
SMILES	HTT prom inh	HTT-AS act	DRV1 agonist
COc1ncc(-c2ccc3nccc(-c4ccnnc4)c3c2)cc1NS(=O)(=O)c1ccc(F)cc1F	u	-36%	x
CC1(c2ccc(Cl)cc2)CC(C)(C)N(C(=O)c2ccccc2)c2ccccc21 (stereo unspecified)	25µM*	-40%	9
COc1cccc(C(=O)NCCc2csc(-c3cccc(F)c3)n2)c1OC	-19%	-11%	u
CCCNS(=O)(=O)c1cc(-c2nnc3c4ccccc4c(C)nn23)ccc1OC	7%	-4%	-29
N#Cc1c(-n2ncnc2-c2ccc(Br)cc2)sc2c1CCCCC2	u	-17%	-1
CN(CC(=O)N(Cc1ccc(C2CCCCC2)cc1)c1ccc(C(=O)O)c(O)c1)S(=O)(=O)c1c(F)c(F)c(F)c(F)c1F	32%	20%	x
COc1ccc(C2C(C(=O)Nc3cccnc3)=C(C)Nc3nc(SCc4ccccc4)nn32)cc1 (stereo unspecified)	-6%	-13%	0
COC(=O)c1cc2sccc2n1CC(=O)Nc1cc(Cl)ccc1OC	28µM*	-85%	26
CCOc1ccc(Cn2nnc(C(=O)Nc3cccc(SC)c3)c2N)cc1	2%	6%	-3
COc1ccc(C(=O)NCCc2csc(-c3ccc(Cl)cc3)n2)cc1	u	-19%	87*
COc1ccc(OC)c(NC(=O)c2cnn(-c3ccc(C)cc3)c2C2CCNCC2)c1	-1%	-2%	1
COc1cc2nc(SCC(=O)Nc3c(C)cc(C)cc3C)n3nc(CCn4c(C)nc5ccccc54)nc3c2cc1OC	-21%	-14%	83*
Cc1cc(C(=O)N2CCN(c3cccc(Cl)c3)CC2)n(-c2ccccc2)n1	-17%	-28%	x
CN1C(=O)c2ccccc2Sc2ccc(NC(=O)Nc3ccccc3F)cc21	-2%	-16%	-13
CCc1ccccc1NC(=O)c1c(NC(=O)c2ccccc2)sc2c1CCCC2	19%	-2%	0
Cc1nn(Cc2ccccc2Cl)c(C)c1NC(=O)c1cc(C(C)C)on1	x	x	86*
COc1ccc(NC(=O)c2c(NCc3sccc3C)sc3c2CCCCC3)c(OC)c1	-24%	-13%	-2
CCOc1ccc(CNC(=O)C2CCN(c3nnc(-n4c(C)ccc4C)s3)CC2)cc1	14µM*	-41%	-16
CCCCn1c(-c2ccc(C)cc2)c(C)n2c3c(=O)n(C)c(=O)n(C)c3nc12	-27%	-2%	85*
CCSc1nc2c([nH]c3ccccc32)c(=O)n1-c1ccc(F)cc1	-11%	-29%	79*
CCc1ccc(-n2nnc(-c3nsc(NC(=O)c4ccccc4Cl)n3)c2C)cc1	-34%	-21%	105*
CCN(CC)CCCNC(=O)c1ccc(-c2nc(CN3CCc4ccccc43)c(C)o2)cc1	-26%	-17%	95*
Cc1ccc(OCC(=O)Nc2c(Cl)ccc3nsnc23)cc1C	u	-24%	84*
COc1ccc(CCNc2ncnc3c2cnn3-c2cccc(Cl)c2)cc1	-44%	-25%	114*
COc1ccc(CNC(=O)Cn2c(=O)oc3cc(S(=O)(=O)N4CCC(C)CC4)ccc32)cc1	u	-2%	4
Cc1ccc2c(=O)cc(C(=O)Nc3ccc(S(=O)(=O)Nc4ncccn4)cc3)oc2c1C	18%	2%	67*
O=C(COc1ccc(Br)cc1Cl)Nc1ncn[nH]1	72%	8.9µM*	12
CC1CCC(NC(=O)CCc2cn(Cc3ccc(F)cc3)c3ccccc23)CC1 (stereo unspecified)	u	-5%	-26
CC(C)NC(=O)Nc1ccc2c(c1)N(C)C(=O)c1ccccc1S2	0%	-4%	7
Cc1ccc(NC(=O)CSc2nc(-c3ccco3)cc(C(F)(F)F)n2)cc1C	u	-29%	-7
